Data published in ChEMBL document CHEMBL2218924, “A broad activity screen in support of a chemogenomic map for kinase signalling research and drug discovery” (Biochem J, 2013).

Tests used:
[1] = target: T1, Aurora kinase C (Homo sapiens) (UniProt Q9UQB9); details: at 1 µM
T1 sequence (whole entry): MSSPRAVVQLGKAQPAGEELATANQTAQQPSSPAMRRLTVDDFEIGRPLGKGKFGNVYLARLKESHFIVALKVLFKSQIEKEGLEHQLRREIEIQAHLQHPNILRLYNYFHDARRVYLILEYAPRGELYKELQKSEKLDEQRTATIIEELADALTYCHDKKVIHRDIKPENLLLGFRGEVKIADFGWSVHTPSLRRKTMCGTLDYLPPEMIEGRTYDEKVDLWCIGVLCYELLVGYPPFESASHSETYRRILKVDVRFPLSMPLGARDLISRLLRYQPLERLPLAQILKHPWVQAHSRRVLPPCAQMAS

[2] = target: T1, Aurora kinase C (Homo sapiens); details: at 10 µM
[3] = target: Tyrosine-protein kinase receptor UFO (Homo sapiens) (UniProt P30530); details: at 1 µM
Tyrosine-protein kinase receptor UFO (Homo sapiens), sequence (P30530 whole entry): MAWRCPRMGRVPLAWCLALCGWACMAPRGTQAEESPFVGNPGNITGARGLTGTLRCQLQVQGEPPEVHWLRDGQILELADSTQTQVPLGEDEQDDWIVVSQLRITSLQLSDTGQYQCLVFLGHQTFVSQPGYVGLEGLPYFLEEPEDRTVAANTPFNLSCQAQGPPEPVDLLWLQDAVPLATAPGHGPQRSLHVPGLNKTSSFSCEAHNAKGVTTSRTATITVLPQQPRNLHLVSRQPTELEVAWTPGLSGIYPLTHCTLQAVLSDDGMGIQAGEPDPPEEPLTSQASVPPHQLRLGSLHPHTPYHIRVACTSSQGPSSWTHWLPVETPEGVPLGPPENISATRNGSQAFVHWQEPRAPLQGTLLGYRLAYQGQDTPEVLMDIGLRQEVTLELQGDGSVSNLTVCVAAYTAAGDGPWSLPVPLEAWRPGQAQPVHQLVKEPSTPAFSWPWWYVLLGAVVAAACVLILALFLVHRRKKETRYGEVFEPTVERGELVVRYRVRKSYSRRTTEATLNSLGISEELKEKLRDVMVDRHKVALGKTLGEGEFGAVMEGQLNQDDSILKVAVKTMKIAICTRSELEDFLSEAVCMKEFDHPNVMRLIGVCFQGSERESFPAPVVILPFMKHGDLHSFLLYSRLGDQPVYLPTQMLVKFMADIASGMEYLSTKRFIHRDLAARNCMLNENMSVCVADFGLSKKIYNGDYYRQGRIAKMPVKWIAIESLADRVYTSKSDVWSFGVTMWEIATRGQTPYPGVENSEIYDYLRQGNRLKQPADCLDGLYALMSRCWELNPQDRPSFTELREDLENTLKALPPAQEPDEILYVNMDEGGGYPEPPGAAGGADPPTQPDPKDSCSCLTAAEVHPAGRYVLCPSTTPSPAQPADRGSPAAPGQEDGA

[4] = target: Tyrosine-protein kinase receptor UFO (Homo sapiens) (UniProt P30530); details: at 10 µM
[5] = target: Protein-tyrosine kinase 6 (Homo sapiens) (UniProt Q13882); details: at 1 µM
Protein-tyrosine kinase 6 (Homo sapiens), sequence (Q13882 whole entry, looked up): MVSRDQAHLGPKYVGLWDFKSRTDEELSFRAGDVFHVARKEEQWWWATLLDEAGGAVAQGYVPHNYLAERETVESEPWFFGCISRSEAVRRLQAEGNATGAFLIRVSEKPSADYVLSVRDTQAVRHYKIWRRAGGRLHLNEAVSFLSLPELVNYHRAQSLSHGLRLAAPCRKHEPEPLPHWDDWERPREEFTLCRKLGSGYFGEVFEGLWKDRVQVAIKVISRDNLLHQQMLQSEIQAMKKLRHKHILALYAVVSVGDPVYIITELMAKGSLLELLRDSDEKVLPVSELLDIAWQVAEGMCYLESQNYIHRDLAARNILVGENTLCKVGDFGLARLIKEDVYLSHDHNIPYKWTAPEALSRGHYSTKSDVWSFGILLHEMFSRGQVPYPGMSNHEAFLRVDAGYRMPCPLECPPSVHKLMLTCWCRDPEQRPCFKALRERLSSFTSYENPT

[6] = target: Protein-tyrosine kinase 6 (Homo sapiens) (UniProt Q13882); details: at 10 µM
[7] = target: Tyrosine-protein kinase BTK (Homo sapiens) (UniProt Q06187); details: at 1 µM
Tyrosine-protein kinase BTK (Homo sapiens), sequence (Q06187 whole entry): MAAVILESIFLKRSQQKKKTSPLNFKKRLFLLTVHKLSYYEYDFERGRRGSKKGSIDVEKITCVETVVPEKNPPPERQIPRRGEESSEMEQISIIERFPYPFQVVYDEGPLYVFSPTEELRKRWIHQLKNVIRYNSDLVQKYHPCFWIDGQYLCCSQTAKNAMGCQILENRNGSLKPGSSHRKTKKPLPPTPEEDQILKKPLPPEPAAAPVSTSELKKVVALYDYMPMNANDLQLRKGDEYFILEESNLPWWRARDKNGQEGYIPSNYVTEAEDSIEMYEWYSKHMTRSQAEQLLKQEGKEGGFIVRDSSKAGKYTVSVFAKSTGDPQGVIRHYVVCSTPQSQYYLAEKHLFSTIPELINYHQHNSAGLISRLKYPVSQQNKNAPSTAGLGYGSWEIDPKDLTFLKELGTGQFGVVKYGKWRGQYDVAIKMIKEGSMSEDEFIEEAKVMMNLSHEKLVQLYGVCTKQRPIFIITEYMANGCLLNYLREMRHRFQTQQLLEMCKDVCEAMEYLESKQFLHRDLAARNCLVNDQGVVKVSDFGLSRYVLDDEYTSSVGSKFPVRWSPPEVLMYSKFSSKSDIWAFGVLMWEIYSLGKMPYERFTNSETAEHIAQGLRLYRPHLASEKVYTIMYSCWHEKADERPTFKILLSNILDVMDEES

[8] = target: Tyrosine-protein kinase BTK (Homo sapiens) (UniProt Q06187); details: at 10 µM
[9] = target: Tyrosine-protein kinase Blk (Homo sapiens) (UniProt P51451); details: at 1 µM
Tyrosine-protein kinase Blk (Homo sapiens), sequence (P51451 2-505 limits assumed): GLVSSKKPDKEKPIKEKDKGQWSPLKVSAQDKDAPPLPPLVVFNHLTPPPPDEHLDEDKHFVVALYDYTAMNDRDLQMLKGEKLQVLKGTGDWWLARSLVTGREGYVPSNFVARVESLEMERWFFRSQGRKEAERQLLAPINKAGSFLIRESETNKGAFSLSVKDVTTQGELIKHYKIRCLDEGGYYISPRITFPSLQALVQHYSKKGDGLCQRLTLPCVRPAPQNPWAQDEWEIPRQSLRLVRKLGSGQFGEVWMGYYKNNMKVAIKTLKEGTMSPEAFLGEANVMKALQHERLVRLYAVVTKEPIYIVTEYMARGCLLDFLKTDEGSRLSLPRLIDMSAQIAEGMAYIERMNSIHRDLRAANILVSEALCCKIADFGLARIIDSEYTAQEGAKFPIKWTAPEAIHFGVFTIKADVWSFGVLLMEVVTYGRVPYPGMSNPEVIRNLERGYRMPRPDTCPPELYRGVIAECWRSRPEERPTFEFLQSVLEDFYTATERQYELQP

[10] = target: Tyrosine-protein kinase Blk (Homo sapiens) (UniProt P51451); details: at 10 µM

| Compound | residual activity [1] [%] | residual activity [2] [%] | residual activity [3] [%] | residual activity [4] [%] | residual activity [5] [%] | residual activity [6] [%] | residual activity [7] [%] | residual activity [8] [%] | residual activity [9] [%] | residual activity [10] [%] |
| --- | --- | --- | --- | --- | --- | --- | --- | --- | --- | --- |
| COc1cc2ncnc(Nc3ccc(O)c(Br)c3)c2cc1OC | 45 | 10 | 36 | 17 | 18 | 1 | 80 | 33 | 21 | 3 |
| Nc1ccc2ncnc(NCCc3ccc(Oc4ccccc4)cc3)c2c1 | 89 | 87 | 72 | 33 | 95 | 79 | 95 | 94 | 68 | 18 |
| Cc1cccc(-c2[nH]c(C(C)(C)C)nc2-c2ccc3c(c2)OCO3)n1 | – | 82 | 87 | 81 | – | 102 | – | – | – | 106 |
| COc1ccc(OC)c2c(=S)c3ccccc3[nH]c12 | 78 | 75 | 96 | 83 | 104 | 104 | 96 | 82 | 111 | 96 |
| Cc1cc2ncc(-c3ccccc3)nc2cc1C | 104 | 87 | 100 | 88 | 103 | 101 | 94 | 105 | – | 95 |
| COc1ccc(S(=O)(=O)N(CCO)c2ccccc2CN(C)C/C=C/c2ccc(Cl)cc2)cc1 | 83 | 88 | 107 | 82 | 100 | 88 | – | 93 | 99 | 58 |
| c1ccc(-c2n[nH]c3c2oc2ccccc23)cc1 | – | – | 81 | 73 | – | – | – | – | 98 | 49 |
| N#Cc1cnc2cnc(NCc3cccnc3)cc2c1Nc1ccc(F)c(Cl)c1 | 71 | 54 | 19 | 22 | – | – | 70 | 58 | 4 | 3 |
| COc1ccc(CNc2nc(N(CCO)CCO)nc3c2ncn3C(C)C)cc1 | 75 | 85 | 92 | 75 | 104 | 101 | 88 | 86 | 96 | 83 |
| Nc1n[nH]c2nnc(-c3c(-c4ccccc4)nn4ccccc34)cc12 | 83 | 66 | 98 | 84 | 95 | 78 | 86 | 47 | 100 | 63 |
| Cc1nc2cc3nc(-c4cccs4)cnc3cc2n1C | 102 | 42 | 87 | 68 | 109 | 98 | 93 | 83 | 100 | 48 |
| O=c1c2ccccc2[nH]c(=S)n1CCN1CCC(=C(c2ccc(F)cc2)c2ccc(F)cc2)CC1 | 110 | 84 | 103 | 89 | 112 | 95 | 90 | 123 | 101 | 66 |
| O=C1NC(=O)c2c1c1c3ccccc3[nH]c1c1[nH]c3cc(Br)ccc3c21 | 89 | 59 | 94 | 80 | 105 | 100 | 79 | 68 | 102 | 85 |
| Nc1cccc(-c2cc3c(Oc4cccc(O)c4)ncnc3[nH]2)c1 | 72 | 20 | 101 | 39 | 0 | 0 | 21 | -1 | 7 | 1 |
| CC(C)n1cnc2/c(=N/c3cccc(Cl)c3)nc(NCCO)[nH]c21 | 74 | 52 | 94 | 44 | 105 | 100 | 72 | 32 | 79 | 15 |
| CCN(CC)C(=O)c1ccc(Nc2nc(OCC3CCCCC3)c3nc[nH]c3n2)cc1 | 1 | 2 | 27 | 7 | 54 | 11 | 34 | -2 | 20 | 1 |
| c1ccc2c(-c3ccncc3)c[nH]c2c1 | 66 | 46 | 81 | 75 | 95 | 75 | 99 | – | – | 107 |
| Cc1cncc2cccc(S(=O)(=O)N3CCCN(C(=O)CN)C[C@H]3C)c12 | 5 | 1 | 88 | 74 | – | – | – | – | 122 | 75 |
| NC(=O)c1ccc2[nH]c(-c3ccc(Oc4ccc(Cl)cc4)cc3)nc2c1 | 72 | 79 | 107 | 70 | 102 | 103 | 89 | 86 | 103 | 77 |

| Compound | residual activity [1] [%] | residual activity [2] [%] | residual activity [3] [%] | residual activity [4] [%] | residual activity [5] [%] | residual activity [6] [%] | residual activity [7] [%] | residual activity [8] [%] | residual activity [9] [%] | residual activity [10] [%] |
| --- | --- | --- | --- | --- | --- | --- | --- | --- | --- | --- |
| Cc1cc(Nc2nc(-c3ccccc3)nc3ccccc23)n[nH]1 | 7 | 4 | 33 | 3 | 40 | 4 | 19 | 0 | 9 | 1 |
| O=c1cc(-c2cccc3c2Sc2ccccc2S3)oc(N2CCOCC2)c1 | 102 | 92 | 102 | 86 | 109 | 96 | 87 | 80 | 101 | 76 |
| O=C1Nc2ccccc2/C1=C1/Nc2ccccc2/C1=N\OCCC(O)CO (stereo unspecified) | 43 | 30 | 12 | 5 | 56 | 53 | 12 | -2 | 4 | 0 |
| O=C1Nc2ccc(Br)cc2/C1=C\c1cc2c([nH]1)CCCC2 | 82 | 69 | 72 | 62 | 107 | 107 | – | 109 | 82 | 38 |
| Oc1n[nH]c2nnc(-c3c(-c4ccccc4)nn4ccccc34)cc12 | 84 | 84 | 118 | 104 | 97 | 87 | 78 | 33 | 107 | 90 |
| Nc1nc(Nc2ccc(S(N)(=O)=O)cc2)nn1C(=S)Nc1c(F)cccc1F | -2 | 0 | 3 | 2 | 49 | 8 | 79 | 27 | 7 | 0 |
| O=C(O)c1ccc2c3c1cccc3c(=O)n1c3ccccc3nc21 | 82 | 43 | 61 | 35 | 110 | 105 | 88 | 83 | 99 | 81 |
| O=[N+]([O-])c1ccc(-c2nc(-c3ccc(F)cc3)c(-c3ccncc3)[nH]2)cc1 | 107 | 92 | 120 | 106 | 36 | 31 | 91 | 56 | 110 | 98 |
| CC(C)n1cnc2c(NCc3ccccc3)nc(NCCCO)nc21 | 95 | 89 | 105 | 75 | 89 | 82 | 93 | 94 | 78 | 71 |
| N#CC(C#N)=C(N)/C(C#N)=C/c1ccc(O)cc1 | – | – | 92 | 87 | – | – | 94 | 118 | – | – |
| N#CCCc1ccc2c(c1)-c1[nH]c3ccc([N+](=O)[O-])cc3c1CC(=O)N2 | 63 | 22 | 57 | 35 | – | – | 79 | 66 | 24 | 11 |
| CCOc1cc2ncnc(Nc3cccc(Br)c3)c2cc1OCC | 98 | 52 | 66 | 31 | 18 | 2 | 72 | 28 | 17 | 3 |
| CCC(=O)Nc1ccc2ncnc(Nc3cccc(Br)c3)c2c1 | 94 | 80 | 83 | 80 | 80 | 60 | 95 | 78 | 112 | 80 |
| O=C1Nc2cc(Br)ccc2/C1=C1/Nc2ccccc2/C1=N\O | 74 | 76 | 52 | 39 | 90 | 102 | 1 | 0 | 1 | 5 |
| Cn1nc2c3c(cccc31)C(=O)c1ccccc1-2 | 72 | 58 | 90 | 63 | 103 | – | 94 | 76 | 111 | 91 |
| COc1cc2ncc(-c3ccccc3)nc2cc1OC | – | – | 96 | 84 | – | – | – | – | – | – |
| CN(C)CCCn1cc(C2=C(c3c[nH]c4ccccc34)C(=O)NC2=O)c2ccccc21 | 109 | 72 | 70 | 39 | 110 | 89 | 89 | 72 | 65 | 13 |
| CC#CC(=O)Nc1cc2c(Nc3ccc(F)c(Cl)c3)ncnc2cn1 | 99 | 73 | 82 | 74 | 99 | 97 | 47 | 16 | 82 | 49 |
